Measurements taken from PubChem BioAssay AID651791 (National Center for Advancing Translational Sciences (NCATS), 2012).
Inconclusive results are not listed. Activity calls are given as the source filed them. Calls follow the shape of the dose curve; as a rule, active = well fitted inhibition curve with a large enough effect; inconclusive = small, poorly fitted or top-dose-only effect; inactive = no such curve, though single readings can be large or run the other way.

test: InCell qHTS Assay for Inhibitors of the mTORC1 Signaling Pathway in MEF (Tsc2-/-, p53-/-) Cells: Hit Validation; conditions: phospho-rpS6 immunofluorescence, 24 h; activity change, negative = inhibition: at 38.3 µM (top of the series);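 also: phospho-S6 Ser235/236 signal normalized to propidium iodide cell count per well; nearly all actives have a fitted effect of over 75% in size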
Potency is read from the fitted curve at half-maximal effect.

For Cc1ccc(C(=O)CC2(O)C(=O)N(Cc3ccccc3F)c3ccccc32)cc1 (stereo unspecified), which activity change, negative = inhibition is on record?
Its activity change, negative = inhibition is -100%.

Which activity change, negative = inhibition does the source give for Cc1ccc(-c2nnn(CC(=O)N(CC(=O)NCCC(C)C)c3ccc(F)cc3)n2)cc1 here?
Its activity change, negative = inhibition is -100%.

For CC(C)c1nnc(NC(=O)c2nc(S(=O)(=O)Cc3ccccc3)ncc2Cl)s1, which Potency is on record?
Its Potency is 3.29 µM (active).

For C=C(C)CSc1nc(-c2ccccc2)cc(-c2ccc(OC)cc2)c1C#N, which activity change, negative = inhibition is on record?
The activity change, negative = inhibition was -100%.

With COc1ccc(CC(=O)Nc2sc3c(c2C(=O)Nc2cccc(C)c2)CCCCC3)cc1 as the compound, how does the activity change, negative = inhibition read?
The activity change, negative = inhibition was -17.5%.

With CCc1ccc(OCC(=O)Nc2ccc3oc(-c4ccc(OC)cc4)nc3c2)cc1 as the compound, how does the activity change, negative = inhibition read?
Its activity change, negative = inhibition is -100%.

For CC1CCCN(CCCNC(=O)c2ccc3c(c2)N(Cc2ccc(Cl)cc2)C(=O)c2ccccc2S3(=O)=O)C1 (stereo unspecified), which activity change, negative = inhibition is on record?
The activity change, negative = inhibition was -100%.

For COc1cc(NC(=O)c2cccc3c2C(=O)N(C2CCCCC2)C3)cc(OC)c1OC, which activity change, negative = inhibition is on record?
Its activity change, negative = inhibition is -100%.

With O=C(C1CCN(c2nc3ccccc3[nH]2)CC1)N1CCN(c2cccc(Cl)c2)CC1 as the compound, how does the activity change, negative = inhibition read?
The activity change, negative = inhibition was -100%.

For Cc1ccccc1NC(=O)Cn1cc(C(=O)c2cccs2)c2ccccc21, which activity change, negative = inhibition is on record?
The activity change, negative = inhibition was -100%.

With CCOc1cccc(C2CC(=O)Nc3cc4c(cc32)OCCO4)c1 (stereo unspecified) as the compound, how does the activity change, negative = inhibition read?
Its activity change, negative = inhibition is -14.6%.

Which activity change, negative = inhibition does the source give for Cc1ccc2sc(N(CCCN(C)C)C(=O)c3ccco3)nc2c1C here?
Its activity change, negative = inhibition is -25.4%.

For CN(C(=O)CSc1nc2ccc(NC(=O)COc3ccc(F)cc3)cc2s1)c1ccccc1, which activity change, negative = inhibition is on record?
The activity change, negative = inhibition was -100%.

With O=c1oc2ccccc2cc1-c1cn2cc(Cc3ccccc3F)sc2n1 as the compound, how does the activity change, negative = inhibition read?
The activity change, negative = inhibition was -100%.

Which activity change, negative = inhibition does the source give for Cc1nc2scc(C)n2c(=O)c1S(=O)(=O)Nc1ccc(N2CCOCC2)c(Cl)c1 here?
The activity change, negative = inhibition was -100%.

Which activity change, negative = inhibition does the source give for CCOc1ccc(-c2nc(SCC(=O)c3ccccc3)n[nH]2)cc1 here?
The activity change, negative = inhibition was -2.9%.
